Results on 13 compounds are retold here after PubChem BioAssay (NCI).

About 83,000 compounds went through this panel and 20% of them were active in at least one assay; those are over-represented in the sample as a whole.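 Assay: single dose, 48 h. Readout: percent growth (0 = no net growth; negative = cell death). Active: <10.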 Unmarked numbers belong to inactive results. Calls of active or inactive are those of the source.

Some test systems named below: SK-MEL-2 melanoma; EKVX NSCLC; SN12C renal; UO-31 renal; TK-10 renal; ACHN renal; CAKI-1 renal; A498 renal; CCRF-CEM leukemia; MOLT-4 leukemia.
Holding throughout (experiment): NCI-60 one-dose screen, 48 h (100 = growth as untreated, 0 = no growth, -100 = all killed)
What all share (settings): 10 µM unless noted

With `C=C(c1ccc(C(=O)O)cn1)c1cc2c(cc1C)C(C)(C)CCC2(C)C`, the growth was 84% with SK-MEL-2 melanoma; 83.9% with EKVX NSCLC; 95.7% in the assay with SN12C renal; 81.5% with UO-31 renal; 131% with TK-10 renal; 91.8% in the assay on ACHN renal. In addition, the growth with CAKI-1 renal was 87.9%; in the assay on A498 renal, 80%; in the assay with CCRF-CEM leukemia, 83.5%; in the assay on MOLT-4 leukemia, 95.7%.
On to `Cn1c(=O)c2c(c3ccccc31)OC(N)=C(C#N)C21C(=O)c2ccccc2C1=O`, for which the growth is 107% with SK-MEL-2 melanoma; 86% in the assay on EKVX NSCLC; 90.1% in the assay on SN12C renal; 61.4% in the assay with UO-31 renal; 127% in the assay with TK-10 renal; 97% with ACHN renal. Moreover, the growth in the assay on CAKI-1 renal is 84.2%; in the assay on A498 renal, 82.8%; with CCRF-CEM leukemia, 103%; in the assay with MOLT-4 leukemia, 112%.
As for `O=C1Nc2ccccc2/C1=C/c1cn(C[C@@H](O)Cn2c3ccccc3c(=O)c3ccccc32)c2ccccc12`, the growth with SK-MEL-2 melanoma is 79.9%; with EKVX NSCLC it was 73.1%; with SN12C renal it was 73.7%; in the assay with UO-31 renal it was 30.4%; with TK-10 renal, 90.6%; with ACHN renal, 65.5%. The growth was 74.2% with CAKI-1 renal, 91.1% in the assay with A498 renal, 70.5% in the assay on CCRF-CEM leukemia and 62.6% in the assay on MOLT-4 leukemia.
As for `COC(=O)C1=C(C)NC(C)=C(C(=O)OCC(C)C)C1c1ccccc1[N+](=O)[O-]` (stereo not given), the growth in the assay on SK-MEL-2 melanoma is 64.8%; with EKVX NSCLC it was 58.3%; in the assay with SN12C renal, 64.3%; with UO-31 renal it was 28.3%; with TK-10 renal, 80.7%; in the assay on ACHN renal, 26.8%. Further, the growth in the assay on CAKI-1 renal is 21.9%; with A498 renal, 50.4%; with CCRF-CEM leukemia it was 7.1% (active); in the assay with MOLT-4 leukemia, 43.6%.
As for `C#CC#CC#CC#CC#CC#CC#CC#CC[C@H]1OC[C@@H](COC(=O)O[C@@H](C(=O)O[C@H]2C[C@@]3(O)[C@@H](OC(=O)c4ccccc4)[C@@H]4[C@]5(OC(C)=O)CO[C@@H]5C[C@H](O)[C@@]4(C)C(=O)[C@H](OC(C)=O)C(=C2C)C3(C)C)[C@@H](NC(=O)c2ccccc2)c2ccccc2)O1`, the growth in the assay on SK-MEL-2 melanoma was 76.2%; in the assay with EKVX NSCLC it was 75.4%; in the assay on SN12C renal, 50.2%; in the assay on UO-31 renal, 102%; in the assay with TK-10 renal, 86.5%; in the assay with ACHN renal it was 89.9%. In addition, the growth in the assay with CAKI-1 renal is 79.6%; with A498 renal, 45.4%; in the assay on CCRF-CEM leukemia, 36.2%; in the assay on MOLT-4 leukemia, 42.5%.
In the case of `CC(=O)N(Cc1ccccc1)c1nc2ccc(O)c(CN(C)C)c2s1`, the growth in the assay with SK-MEL-2 melanoma is 108%; with EKVX NSCLC, 89%; in the assay with SN12C renal, 99.2%; in the assay on UO-31 renal it was 77%; with TK-10 renal, 99.6%; with ACHN renal, 96.8%. Further, the growth in the assay on CAKI-1 renal is 82.8%; with A498 renal, 66%; in the assay with CCRF-CEM leukemia, 106%; in the assay on MOLT-4 leukemia it was 112%.
`CCOC(=O)C1CCN(c2ccc(N3C[C@@H](CNCc4ccc(C(=N)N)cc4)OC3=O)cc2)CC1`: the growth in the assay with SK-MEL-2 melanoma is 112%; in the assay on EKVX NSCLC, 99.4%; in the assay with SN12C renal, 97.6%; with UO-31 renal, 77.8%; in the assay on TK-10 renal it was 97.5%; with ACHN renal, 102%. The growth with CAKI-1 renal was 89.4%; in the assay on A498 renal, 108%; in the assay with CCRF-CEM leukemia, 98.5%; with MOLT-4 leukemia it was 101%.
With `CCCCCCC(=O)Nc1ncc(Cc2ccc(C)cc2)s1`, the growth in the assay on SK-MEL-2 melanoma is 63.4%; in the assay on EKVX NSCLC, 53.4%; in the assay on SN12C renal it was 49.4%; with UO-31 renal, 44.8%; in the assay with TK-10 renal, 65.8%; in the assay on ACHN renal, 46.3%. In addition, the growth in the assay on CAKI-1 renal was 35.2%; in the assay with A498 renal, 19.5%; in the assay on CCRF-CEM leukemia, 21.3%; in the assay with MOLT-4 leukemia, 35.2%.
In the case of `CC(C)=CC(=O)N[C@@H]1CC2CCC3C(CC[C@@]4(C)C3CC[C@@H]4C(C)N(C)C)[C@@]2(C)C[C@@H]1O` (stereo not given in full), the growth in the assay on SK-MEL-2 melanoma is 124%; in the assay with EKVX NSCLC, 32.9%; in the assay on SN12C renal, 71.3%; in the assay with UO-31 renal, 10.1%; in the assay with TK-10 renal, 84.5%; with ACHN renal it was 69.6%. Also, the growth is 76.6% with CAKI-1 renal, 67.2% in the assay with A498 renal, 30% in the assay on CCRF-CEM leukemia and -7.31% (active) with MOLT-4 leukemia.
Take `COc1cc(C#Cc2ccc(=O)oc2C#Cc2ccccc2)cc(OC)c1OC`: the growth in the assay on SK-MEL-2 melanoma is 104%; with EKVX NSCLC it was 115%; with SN12C renal it was 16%; in the assay on UO-31 renal, 76.6%; in the assay on TK-10 renal, 134%; in the assay with ACHN renal, 89.3%. Further, the growth was 96.3% with CAKI-1 renal, 119% in the assay with A498 renal, 3.76% (active) in the assay on CCRF-CEM leukemia and 33.4% with MOLT-4 leukemia.
On to `CCOC(=O)c1n[nH]n2c1nc(=O)c1cnn(C)c12`, for which the growth in the assay with SK-MEL-2 melanoma is 99.6%; with EKVX NSCLC, 102%; with SN12C renal, 105%; with UO-31 renal, 84.4%; in the assay on TK-10 renal, 97.6%; in the assay on ACHN renal, 105%. The growth in the assay with CAKI-1 renal was 103%; with A498 renal, 110%; with CCRF-CEM leukemia, 95.6%; with MOLT-4 leukemia, 99.7%.
As for `O=C1/C(=C/c2ccc(C(F)(F)F)cc2)COc2ccc(O)c(O)c21`, the growth is 98% with SK-MEL-2 melanoma; 52.3% in the assay on EKVX NSCLC; -58.6% (active) in the assay with SN12C renal; -98.9% (active) with UO-31 renal; 11.9% in the assay on TK-10 renal; -57.6% (active) in the assay with ACHN renal. Also, the growth in the assay with CAKI-1 renal is -23.6% (active); in the assay on A498 renal, 116%; in the assay on CCRF-CEM leukemia, -3.75% (active); with MOLT-4 leukemia it was -1.49% (active).
Turning to `CCOC(=O)C(=Cc1cccc(C#N)c1)C(=O)OCC`, the growth in the assay with SK-MEL-2 melanoma was 59.9%; with EKVX NSCLC, 82.3%; in the assay with SN12C renal, 79.8%; with UO-31 renal it was 54.3%; in the assay with TK-10 renal, 35.9%; with ACHN renal, 23.7%. Further, the growth with CAKI-1 renal is 79.9%; in the assay with A498 renal, 122%; with CCRF-CEM leukemia, 28.5%; in the assay on MOLT-4 leukemia it was 50%.
